# Measurements reported in PubChem BioAssay (Tox21).
# Activity calls are given as the source filed them. Calls come from the whole dose curve; as a rule, active = well fitted activation curve with a large enough effect in the repeat runs; inconclusive = weak or mixed curves; inactive = flat fitted curve, though single readings scatter.
# Target: Androgen receptor (Homo sapiens) (UniProt P10275)
# Assay: qHTS assay to identify small molecule agonists of the androgen receptor (AR) signaling pathway using the MDA cell line (AID 743040; note: nearly all actives have a fitted effect of over 20% in size)
# Settings: MDA-kb2 AR-luc cells, MMTV luciferase, 16 h; series mostly up to 70.3 µM
# Text: National Center for Advancing Translational Sciences [NCATS]
# NIH Chemical Genomics Center [NCGC]
# U.S. Environmental Protection Agency [EPA]
# National Institutes of Environmental Health Sciences [NIEHS]
# National Toxicology Program [NTP]
# U.S. Food and Drug Administration [FDA]
# Androgen receptor (AR), a nuclear hormone receptor, plays a critical role in AR-dependent prostate cancer and other androgen related diseases. Endocrine disrupting chemicals (EDCs) and their interactions with steroid hormone receptors like AR may cause disruption of normal endocrine function as well as interfere with metabolic homeostasis, reproduction, developmental and behavioral functions. To identify the compounds that activate AR signaling, MDA-kb2 AR-luc cell line (from ATCC, deposited by Wilson et al.) was used to screen the Tox21 10K compound library. MDA-kb2 AR-luc cell line is human breast carcinoma cell line that was stably transfected with a luciferase reporter gene under control of the MMTV promoter containing response elements for both androgen receptor (AR) and glucocorticoid receptor (GR).
# Tox21 Assay Protocol Summary:
# MDA-kb2 AR-luc cells were dispensed at 3,000 cells/5 uL/well of culture medium into white wall/solid-bottom 1536-well plates using a Multidrop Combi (ThermoFisher Scientific, Waltham, MA) dispenser. After the assay plates were incubated at 37C and 0% CO2 for 5 h, 23 nL of compounds dissolved in DMSO, positive controls or DMSO only was transferred to the assay plate by a Pintool station (Kalypsys, San Diego, CA). The plates were incubated at 37C and 0% CO2 for 16 h. Then 4 uL of ONE-Glo reagent (Promega, Madison, WI) was added to each plate using a Bioraptr Flying Reagent Dispenser (FRD) workstation (Beckman Coulter, Indianapolis, IN, USA) and luminescence was quantified on a ViewLux (PerkinElmer, Shelton, CT) plate reader after 30 min incubation at room temperature.
# Chain of Androgen receptor (Homo sapiens) (P10275 whole entry, looked up): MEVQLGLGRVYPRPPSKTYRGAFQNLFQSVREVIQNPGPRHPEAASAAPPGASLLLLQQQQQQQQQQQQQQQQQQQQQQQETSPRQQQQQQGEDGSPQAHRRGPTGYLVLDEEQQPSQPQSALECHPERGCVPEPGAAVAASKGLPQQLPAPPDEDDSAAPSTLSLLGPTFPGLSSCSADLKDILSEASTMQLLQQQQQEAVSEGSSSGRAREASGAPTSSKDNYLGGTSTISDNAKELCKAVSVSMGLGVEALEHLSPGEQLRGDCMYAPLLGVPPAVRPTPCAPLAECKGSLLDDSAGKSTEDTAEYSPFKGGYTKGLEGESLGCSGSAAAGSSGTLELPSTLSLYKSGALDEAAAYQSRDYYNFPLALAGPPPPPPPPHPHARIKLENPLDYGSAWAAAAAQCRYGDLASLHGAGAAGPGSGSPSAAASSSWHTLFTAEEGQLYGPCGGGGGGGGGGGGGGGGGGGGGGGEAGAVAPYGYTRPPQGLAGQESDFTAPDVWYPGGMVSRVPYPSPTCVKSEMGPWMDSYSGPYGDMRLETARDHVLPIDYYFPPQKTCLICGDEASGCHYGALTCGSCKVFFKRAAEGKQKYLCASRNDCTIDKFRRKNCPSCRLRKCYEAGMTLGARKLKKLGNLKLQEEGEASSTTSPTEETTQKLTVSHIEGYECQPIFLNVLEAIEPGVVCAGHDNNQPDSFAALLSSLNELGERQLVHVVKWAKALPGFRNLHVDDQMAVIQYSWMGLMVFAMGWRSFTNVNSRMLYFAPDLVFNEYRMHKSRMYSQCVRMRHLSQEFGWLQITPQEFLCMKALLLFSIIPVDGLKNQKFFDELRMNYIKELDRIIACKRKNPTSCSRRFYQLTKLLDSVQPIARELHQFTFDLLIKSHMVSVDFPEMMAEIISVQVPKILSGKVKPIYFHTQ
row,SMILES,outcome
1,NCCNCCNCCNCCN,inactive
2,C=CC(=O)OCCCCCCCC(C)C,inactive
3,Oc1ccc(OCc2ccccc2)cc1,inactive
4,O=Nc1ccc(O)cc1,inactive
5,CCc1ccc(O)cc1,inactive
6,O=C1CCCCC1,inactive
7,C[C@@H]1O[C@@H](OC[C@H]2O[C@@H](Oc3c(-c4ccc(O)c(O)c4)oc4cc(O)cc(O)c4c3=O)[C@H](O)[C@@H](O)[C@@H]2O)[C@H](O)[C@H](O)[C@H]1O,inactive
8,Nc1nc2ncc(CNc3ccc(C(=O)N[C@@H](CCC(=O)O)C(=O)O)cc3)nc2c(=O)[nH]1,inactive
9,O=C(O)c1cc(-c2ccccc2)nc2ccccc12,inactive
10,Cc1ccc(C)c(C)c1,inactive
11,CCCCC(CC)C(=O)OCCOCCOCCOC(=O)C(CC)CCCC (stereo not given),inactive
12,Oc1ccc2ccccc2c1,inactive
13,Nc1cc(-c2ccncc2)c[nH]c1=O,inactive
14,CCCCC(CC)COC(=O)/C=C\C(=O)OCC(CC)CCCC (stereo not given),inactive
15,CC(C)(CO)COC(=O)C(C)(C)CO,inactive
16,Cc1cc(=O)[nH]c(C(C)C)n1,inactive
17,O=c1c(-c2ccc(O)cc2)coc2cc(O)ccc12,inactive
18,OCC1CCCO1 (stereo not given),inactive
19,CCCCCCCCCC(=O)O,inactive
20,O=[N+]([O-])c1cc(N(CCO)CCO)ccc1NCCO,inactive
